High-throughput results deposited in PubChem BioAssay by National Center for Advancing Translational Sciences (NCATS).
Pf growth 48h: inhibits P. falciparum growth in the first generation, 48 h; P. falciparum luciferase growth in erythrocytes, 48 h; Potency, µM (highest dose often 28.7 µM), without a hit: at the highest dose activity change, negative = inhibition, hits mostly inhibitors; hit rate 5.9% among 310,000; AID 504832
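Firefly luciferase activity from engineered P. falciparum reports growth; inhibitors lower the luminescent signal. Cultures contained 2% hematocrit erythrocytes at 0.1% final parasitemia.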
VACV mCherry inh: inhibitors of vaccinia virus infection (mCherry reporter signal) | AID 720579 | hit rate 0.63% among 310,000 | Vaccinia virus mCherry reporter infection, fluorescence | Potency, µM (titrated, usually from 36.5 µM), for the others: at the top dose activity change, negative = inhibition, actives largely listed as inhibitors; calls by dose curve; tested in A549 cells; note: nearly all actives have a fitted effect of over 35% in size
Vaccinia Venus: vaccinia inhibition (Venus reporter) | Vaccinia virus Venus reporter expression, fluorescence | Potency, µM (highest dose often 36.5 µM), for inactives: top-dose activity change, negative = inhibition, most hits filed as inhibitors | hit rate 0.46% among 330,000 | AID 720580; calls by dose curve; tested in A549 cells; note: nearly all actives have a fitted effect of over 30% in size
AMA1 RON2 block: inhibitors of Plasmodium falciparum AMA1-RON2 interaction | Potency, µM (series often up to 58.2 µM), inactives show at the top dose activity change, negative = inhibition, actives largely listed as inhibitors | hit rate 0.2% among 360,000 | AlphaScreen AMA1-biotinylated RON2 peptide binding | AID 720542;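 note: 0% = vehicle wells and -100% = peptide control; nearly all actives have a fitted effect of over 45% in size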
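AMA1 (3D7) with his tag at 25 nM final met compounds first, then biotinylated RON2 peptide at 25 nM; detection used donor plus acceptor beads, 10 µg/mL apiece, read by AlphaScreen after 30 min at room temperature.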
Pf growth 96h: P. falciparum growth inhibition at 96 hours; P. falciparum luciferase reporter growth, 96 h; Potency, µM (highest dose often 28.7 µM), inactives show at the top dose activity change, negative = inhibition, actives largely listed as inhibitors; hit rate 6.9% among 320,000
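96 h incubation, 37 C, 5% CO2, of luciferase-reporter P. falciparum-infected RBCs (2% hematocrit, 0.05% parasitemia final) with test compounds; endpoint luminescence.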
* = called active by the depositor; i = inactive; u = inconclusive; x = no result shown; [ ] = dose if it differs, or a comment. The list is not random: actives were taken first. Their share in the collection is about 8.7%. Unless noted, calls come from the whole dose curve; as a rule, active = well fitted curve in the direction sought with a large enough effect; inconclusive = small, poorly fitted or top-dose-only effect, or another doubt; inactive = no such curve, though single readings can be large; an effect the other way counts as inactive or inconclusive. Unless noted, % is set by controls: 0 for no effect and ±100 for the full control effect; potency is the fitted concentration of half-maximal effect.

SMILES	Pf growth 48h	VACV mCherry inh	Vaccinia Venus	AMA1 RON2 block	Pf growth 96h
COc1ccc(NC(=O)CN2CCCN(S(=O)(=O)c3ccc(Br)cc3)CC2)c(OC)c1	x	-4.6%	-8.8%	x	x
O=C(Nc1cccc(F)c1)c1cccnc1	-0.8%	x	x	1.7%	7.38µM*
O=C(Cn1ncc2c(=O)oc3ccccc3c21)N1CCC(N2CCCCC2)CC1	16.8%	-2.8%	-9.4%	1.2%	11.7µM*
CCOC(=O)[C@H]1[C@H]2COc3ccc(Cl)cc3[C@@H]2N2C(=O)c3ccc(Cl)cc3NC(=O)[C@@]12C	10.4µM*	u	u	-3.7%	13.1µM*
NC(=O)c1nsc(C(=O)N(c2ccccc2)C(C(=O)NC2CCCCC2)c2ccc(O)cc2)c1N (stereo not given)	u	-6.5%	-23.0%	-2.9%	10.4µM*
CCN(CC)c1ccc2nc3c4ccccc4c(=O)cc-3oc2c1	25.1%	x	x	-7.8%	-1.0%
CCS(=O)(=O)N1Cc2ccccc2CC1C(=O)OCC(=O)N(C(C)C)C(C)C (stereo not given)	u	i	-10.3%	5.1%	9.28µM*
COC(=O)CSc1nnc(-c2cccc(O)c2)o1	x	-0.8%	-8.4%	x	x
CC1(C)Cc2c(c(-c3ccco3)nc3sc4c(NCCCO)ncnc4c23)CO1	u	x	x	-22.0%	4.15µM*
Cc1ccc(C(=O)Cc2nc3ccccc3[nH]2)cc1	0.37µM*	-15.5%	-13.0%	71.5%	u
Cc1cc(C(=O)N/N=C/c2cc(Br)ccc2OC(=O)c2ccccc2Cl)n[nH]1	u	6.31µM*	u	70.3%	-6.5%
O=C(CN1C(=O)c2ccccc2C1=O)c1ccccc1	x	x	11.0%	11.5%	96.9%
Cc1ccc2cc(CN(Cc3ccco3)C(=O)NCc3ccccc3)c(=O)[nH]c2c1C	-29.4%	x	u	-5.3%	11.7µM*
CCN1CCN(c2cc(C)c3cc(NC(=O)c4cncc(Br)c4)ccc3n2)CC1	0.104µM*	-24.6%	-27.7%	-20.0%	1.85µM*
Cc1cnc(SCc2ccccn2)nc1C1CCCN(C(=O)c2coc3c2C(=O)CCC3)C1 (stereo not given)	x	-23.6%	-20.2%	x	x
CCCOC(=O)c1ccc(Oc2cn[nH]c2-c2ccc(OC)cc2O)cc1	10.4µM*	x	-12.7%	-5.6%	u
O=C(CCS(=O)(=O)c1ccc(Br)cc1)Nc1ccc(F)cc1F	x	-5.5%	-7.6%	x	x
CCn1c(C)nc([N+](=O)[O-])c1Sc1ccc(F)cc1	u	x	x	4.8%	10.4µM*
Cc1onc(-c2ccccc2)c1C(=O)N1CCCSC1=Nc1ccccc1	2.94µM*	-2.8%	-7.0%	0.0%	u
CCNc1nc(SCC(=O)Nc2ccc(Cl)c(Cl)c2)nc(N(C)C)n1	u	x	x	8.7%	42.4%
CC(=O)c1cccc(NC(=O)CSc2ccc(-c3sc(C)nc3C)nn2)c1	-15.0%	-24.9%	-11.5%	-9.5%	13.1µM*
COc1ccc(Cl)cc1S(=O)(=O)N1CCN(C(=O)c2n[nH]c(=O)c3ccccc23)CC1	x	28.2µM*	u	-6.6%	x
COc1ccc(-c2cc3nccc(-c4cc(Cl)c(C)cc4O)n3n2)cc1	x	-4.2%	-11.7%	x	x
CCOC(=O)[C@H]1[C@H]2COc3cc(OC)ccc3[C@@H]2N2C(=O)c3ccc(C)cc3NC(=O)[C@@]12C	u	8.0%	-7.6%	-13.7%	u
O=C(CS(=O)(=O)c1cn(Cc2ccc(Cl)cc2)c2ccccc12)N1CCCC1	x	-13.3%	-9.0%	-11.8%	8.28µM*
SMILES	Pf growth 48h	VACV mCherry inh	Vaccinia Venus	AMA1 RON2 block	Pf growth 96h
Cc1nc(C)c(C(=O)N/N=C/c2c[nH]c3ccccc23)s1	-1.3%	u	-25.7%	80.3%	x
CCOc1ccc2[nH]c3c(N4CCC5(CC4)OCCO5)ncnc3c2c1	u	u	u	-16.8%	11.7µM*
Cc1ccc(-n2ncc3c(NC4CCCCC4)ncnc32)cc1Cl	x	-0.3%	-11.7%	x	x
Cc1ccc(C(=O)NCCC2=CCCCC2)cc1S(=O)(=O)N1CCCCC1	11.7µM*	u	-26.4%	-4.1%	4.65µM*
O=C(N[C@@H](Cc1ccccc1)C(=O)O)c1cccnc1	x	4.2%	-8.0%	40.9%	2.94µM*
O=C(Nc1ccccc1)c1cccc(NC(=O)c2ccco2)c1	x	-10.9%	-7.3%	-3.9%	x
CC1=C(C(=O)OCc2ccc(C)cc2)C(c2ccccc2C(F)(F)F)CC(=O)N1 (stereo not given)	x	-17.0%	-16.1%	x	x
COc1ccccc1C1CCN(C(=O)c2ccc(C(C)(C)C)cc2)CC1	11.7µM*	u	u	-8.9%	7.38µM*
CSc1nnc(CNS(=O)(=O)c2ccc(F)cc2F)n1-c1ccccc1C	x	i	0.0%	x	x
COc1ccccc1N1CCN(C(=O)NCc2ccc(Cl)cc2)CC1	-5.0%	i	-16.4%	-3.5%	24.1%
COc1ccccc1CNC(=O)CSc1nc(=O)[nH]c2c1CCC2	x	-6.0%[7.34 µM]	-6.3%[7.34 µM]	x	x
CC(C)Cn1c(N)c(C(=O)COC(=O)C2CCCCC2)c(=O)n(C)c1=O	0.0%	x	x	0.1%	0.0%
COc1ccc(Nc2nc(C)nc(N)c2S(=O)(=O)c2ccccc2)cc1	x	-2.1%	3.8%	x	x
O=[N+]([O-])c1ccc(/C=N/Nc2nc(N3CCCC3)nc(N3CCCC3)n2)o1	x	i	-11.0%	54.6%	10.4µM*
CC(=O)Nc1ccc(Nc2c3c4c(cccc4n(C)c2=O)C(=O)c2ccccc2-3)cc1	u	-17.0%	-6.5%	u	u
CCOc1cc(OCC)cc(C(=O)Nc2cccc(-c3nc4ccccc4[nH]3)c2)c1	x	11.2µM*	11.2µM*	x	x
CCc1cc(CNC(=O)C2CCC(=O)N(CCc3cccc(F)c3)C2)on1 (stereo not given)	2.7%	-13.7%	-7.3%	-1.2%	13.1µM*
COc1ccc(N(C(=O)c2csnn2)C(C(=O)NC2CCCC2)c2cccs2)cc1 (stereo not given)	-8.7%	-11.4%	3.6%	5.7%	1.47µM*
COc1ccc(-n2cc(-c3ccccc3)[n+]3c2CCCCC3)cc1	1.04µM*	i	-0.6%	-16.7%	0.928µM*
CCn1c(/C=C/N(C(C)=O)c2ccccc2)[n+](CC)c2ccc(Cl)cc21	2.08µM*	i	-1.1%	6.4%	38.5%
COc1ccccc1C(=O)NCCC(=O)Nc1ccc(S(=O)(=O)N2C(C)CCCC2C)cc1 (stereo not given)	14.7µM*	x	x	-6.8%	u
O=C(NCCc1c[nH]c2ccccc12)c1ccco1	27.7%	i	-15.6%	-0.2%	50.9%
COCc1ccc(C(=O)N2CCCCC2C(=O)Nc2ccc(-n3nc(C)cc3C)cc2)o1 (stereo not given)	-11.4%	-8.8%	-15.8%	10.6%	11.7µM*
CCCCc1cc(=O)oc2cc(C)cc(OC(C)C(=O)NCc3ccccn3)c12 (stereo not given)	u	x	x	17.1%	u
